Measurements: PubChem BioAssay
Active and inactive are the calls of the source. How the calls were made is not given here.

Molecular target: Pantothenate synthetase (Mycobacterium tuberculosis (strain ATCC 25618 / H37Rv)) (UniProt P9WIL5)
Experiment: Recombinant Mtb pantothenate synthetase (PanC) inhibitors, coupled enzyme, confirmatory (AID 375);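 further: 0% = full reaction with vehicle and 100% = no enzyme background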
Details: coupled enzyme assay; at 10 µM, hits give high values

Sequence of Pantothenate synthetase (Mycobacterium tuberculosis (strain ATCC 25618 / H37Rv)) (P9WIL5 whole entry, looked up): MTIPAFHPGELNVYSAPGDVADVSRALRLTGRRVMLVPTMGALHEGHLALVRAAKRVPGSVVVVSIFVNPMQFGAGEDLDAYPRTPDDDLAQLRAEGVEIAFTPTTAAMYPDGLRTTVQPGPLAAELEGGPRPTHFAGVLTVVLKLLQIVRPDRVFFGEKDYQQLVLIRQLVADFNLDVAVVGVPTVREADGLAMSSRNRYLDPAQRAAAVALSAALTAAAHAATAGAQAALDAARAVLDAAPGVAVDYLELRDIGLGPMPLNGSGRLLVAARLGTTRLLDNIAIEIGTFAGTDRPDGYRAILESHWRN

| SMILES | inhibition |
| --- | --- |
| Cc1nn(-c2ccccc2)c(C)c1/C=N/O | 0% (inactive) |
| CCOC(=O)C1CCN(c2c(N3CCCC(C(=O)OCC)C3)c(=O)c2=O)CC1 (stereo not drawn) | 6% (inactive) |
| COc1ccc(-c2cc3n(n2)CCc2nc4ccccc4n2-3)cc1 | 0% (inactive) |
| O=C(CNS(=O)(=O)c1ccc(Br)s1)N1CCCC1 | 0% (inactive) |
| CCN(CC)CCCC1(CN)OCCc2ccccc21 (stereo not drawn) | 0% (inactive) |
| CC(C)NC(=O)CSc1nnc(-c2ccc(C(C)(C)C)cc2)n1C | 1% (inactive) |
| Cc1ccc(CNC(=O)C2CC(=O)OC23CCCC3)c(C)c1 (stereo not drawn) | 0% (inactive) |
| Cc1ccc(/C(O)=C2/C(=O)C(=O)N(Cc3ccco3)C2c2cccs2)cc1 (stereo not drawn) | 0% (inactive) |
| Oc1ccc(-c2onc(C(F)(F)F)c2-c2cscn2)c(O)c1 | 2% (inactive) |
| CC1(C)CC(=O)c2cnc(NC(=O)Cc3ccc(Cl)cc3)nc2C1 | 0% (inactive) |
| COc1cccc(C(=O)n2cnnc2N)c1OC | 4% (inactive) |
| CCCCc1c(O)nc(SCCN(C)C)n(-c2ccccc2)c1=O | 0% (inactive) |
| CC(C)(C)n1cnc2cc(NS(=O)(=O)c3ccc(Br)cc3)ccc21 | 7% (inactive) |
| COc1ccc(C(=O)c2ccc(OC)c(N)c2)cc1N | 0% (inactive) |
| CC(C)(C)C(=O)Cn1c(=N)n(Cc2ccccc2)c2ccccc21 | 8% (inactive) |
| C=CCSc1nnc2n(-c3ccccc3OC)c(=O)c3c4c(sc3n12)CCC4 | 0% (inactive) |
| CCOc1cccc(C(=O)N2CCCCC2c2cccnc2)c1 (stereo not drawn) | 0% (inactive) |
| O=C(O)CCc1ccc(-c2ccc(F)cc2)n1CC(=O)O | 0% (inactive) |
